Measurements as given in the supplement of paper PMC10732440.
± gives the standard deviation of the averaged measurements.

Test system: Caenorhabditis elegans N2 infected with Nematocida parisii ERTm1
Experiment: progeny production relative to DMSO uninfected control; higher = more progeny despite microsporidia infection (inhibition of infection with low host toxicity)
Settings: infection time 6 days
Outline: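 Wild-type C. elegans L1 larvae, synchronised by bleaching, were added at 100 per well to 96-well plates containing K-medium, E. coli OP50 and 15,000 N. parisii spores/μL, and compound was pinned in to 100 μM or 40 μM in 1% DMSO. The plates were shaken at 21°C for 6 days, after which worms were stained with Rose Bengal, scanned on a flatbed scanner and counted using WorMachine. Each compound and dose was run three times. Progeny production is expressed as a percentage of wells with vehicle but no spores, averaged over the replicates.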

Row | Structure (SMILES) | progeny production (40 µM) [%] | progeny production (100 µM) [%]
1 | N#C/C(=C1/SC[C@H](c2ccc(Cl)cc2Cl)S1)n1ccnc1 | 3.11 ± 0.38 | 4.59 ± 2.5
2 | COc1nc2ccc(Br)cc2cc1[C@@H](c1ccccc1)[C@@](O)(CCN(C)C)c1cccc2ccccc12 | 7.24 ± 3.5 | 14.3 ± 4.9
3 | CCc1cc(CCCOc2c(C)cc(-c3noc(C(F)(F)F)n3)cc2C)on1 | 5.28 ± 4 | 12.5 ± 14
4 | O=C(Nc1nnc(-c2ccccc2)o1)c1ccc(F)cc1 | 5.03 ± 1.8 | 6.37 ± 4.7
5 | CC(C)C(=O)N[C@H]1[C@H]([C@H](O)[C@H](O)CO)OC(C(=O)O)=C[C@@H]1N=[N+]=[N-] | 5.36 ± 3.2 | 14.6 ± 5.9
6 | O=C(NC1CCCc2c1[nH]c1ccc(Cl)cc21)c1ccccn1 (centres undefined) | 2.24 ± 0.5 | 7.35 ± 5.1
7 | Cc1c(CN(C)C(=O)/C=C/c2cnc3c(c2)C(C)(C)C(=O)N3)oc2ccccc12 | 6.13 ± 3.2 | 20.6 ± 20
8 | Nc1ccc2oc(=O)ccc2c1I | 3.87 ± 2.3 | 7.24 ± 3.6
9 | N=C(N)c1ccc(COc2ccc(Cl)cc2)cc1 | 3.13 ± 0.66 | 7.24 ± 6.1
10 | C[C@H]1CC[C@@]2(O)C(C)(C)[C@@H]3CC[C@@]2(C)[C@H]1C3 | 6.77 ± 4.3 | 7.52 ± 7.7
11 | Cc1ccn2c(C(=O)NCc3ccccc3)c(C)nc2c1 | 9.26 ± 8.6 | 13.1 ± 10
12 | CCCCCc1ccc(C(=O)NCCn2cc(CCCCCc3c[nH]c(N)n3)nn2)cc1 | 8.32 ± 7.4 | 2.61 ± 1.4
13 | CCc1cc(Nc2cc(=O)n(CCN3CCN(C(=O)c4ccccc4)CC3)c(=O)[nH]2)ccc1C | 5.16 ± 2.4 | 21 ± 12
14 | Cc1c(F)cccc1NC(=O)Nc1ccc(Cl)c(S(=O)(=O)[C@H]2CCCNC2)c1O | 8.9 ± 1.8 | 13 ± 5.7
15 | O=C1NC(=S)N/C1=C\c1cc(Br)cc(Br)c1O | 6.18 ± 0.84 | 10.2 ± 8.1
16 | Nc1ccc(-c2nc3cc(C(F)(F)F)ccc3n2C23CC4CC(CC(C4)C2)C3)cc1 | 5.81 ± 2.1 | 17 ± 6
17 | CCCCCOc1ccc(/C=C2\Oc3c(ccc(O)c3O)C2=O)c(O)c1 | 2.87 ± 0.23 | 11.2 ± 7
18 | CCCNc1ccc(S(=O)(=O)Nc2cc(C)on2)cc1 | 3.09 ± 1.4 | 14 ± 3.8
19 | NC(=O)c1cnc2ccc(S(=O)(=O)c3ccccc3)cc2c1Nc1ccc(O)cc1 | 6.94 ± 3.1 | 17.7 ± 11
20 | Cc1nc(N(C)C(=O)Cc2ccc(-c3ccccn3)cc2)sc1S(N)(=O)=O | 3.86 ± 0.4 | 12.9 ± 8.8
21 | CONC(=N)c1ccc(-c2ccc(-c3ccc(C(=N)NOC)cc3)o2)cc1 | 5.44 ± 1.7 | 14.6 ± 6

Row | Structure (SMILES) | progeny production (40 µM) [%] | progeny production (100 µM) [%]
22 | NCc1ccc(S(N)(=O)=O)cc1 | 5.64 ± 3.5 | 7.3 ± 1.6
23 | CSc1ccc2c(c1)C(N1CCN(C)CC1)Cc1ccccc1S2 (centres undefined) | 5.75 ± 2.9 | 13.9 ± 9
24 | CCN(CC)S(=O)(=O)c1ccc(Cl)c(C(=O)Nc2sc3c(c2C#N)CCCC3)c1 | 6.31 ± 2.1 | 31.3 ± 22
25 | Clc1ccc(Cn2c(CN3CCCC3)nc3ccccc32)cc1 | 3.41 ± 1.9 | 6.88 ± 1.8
26 | CN(C)CCNC(=O)c1cccc2cccnc12 | 5.46 ± 4.5 | 14.7 ± 8
27 | Nc1nc(=O)c(Br)c(-c2ccccc2)[nH]1 | 5.86 ± 5.3 | 9.38 ± 7.4
28 | CC(C)(C)c1cc(CCC(=O)N2CCC2)cc(C(C)(C)C)c1O | 5.76 ± 2.7 | 14.4 ± 8.6
29 | O=S(=O)(Nc1cccc2cccnc12)c1ccccc1 | 5.03 ± 2.5 | 12.9 ± 7.2
30 | CO/N=C(\C(=O)N[C@@H]1C(=O)N2C(C(=O)OCOC(=O)C(C)(C)C)=C(/C=C\c3scnc3C)CS[C@H]12)c1csc(N)n1 | 4.46 ± 2.2 | 13.1 ± 5.6
31 | CCc1cc(CCC(=O)Nc2ccccc2O)c(O)nc1C | 4.5 ± 1.7 | 9.45 ± 3.1
32 | O=C(/C=C\n1cnc(-c2cc(C(F)(F)F)cc(C(F)(F)F)c2)n1)NNc1ccccn1 | 3.49 ± 1.1 | 7.21 ± 3.6
33 | CC(N)C12CC3CC(CC(C3)C1)C2 (centres undefined) | 3.85 ± 0.59 | 6.21 ± 1.8
34 | O=C(O)[C@H]1C2CCC(CC2)[C@@H]1Nc1nc(-c2c[nH]c3ncc(F)cc23)ncc1F | 8.03 ± 4.7 | 14.2 ± 12
35 | O=C(NCc1ccc(F)cc1)c1c(O)c2ncccc2[nH]c1=O | 5.38 ± 2.2 | 16 ± 8.6
36 | CC(C)Oc1ccc(-n2cnc3cc(/C=C\c4ccc(C(C)(C)O)cc4)ccc32)cc1 | 5 ± 1.6 | 10.6 ± 2
37 | NC(=O)c1cnccn1 | 6.68 ± 7.5 | 6.97 ± 1.1
38 | Nc1nc(-c2ccccc2)nc2c1ncn2[C@@H]1O[C@H](COS(=O)(=O)NC(=O)c2ccccc2O)[C@@H](O)[C@H]1O | 6.94 ± 2.3 | 6.74 ± 3.1
39 | NC1C2CC3CC(C2)CC1C3 (centres undefined) | 4.96 ± 2.6 | 13.2 ± 3.6
40 | c1ccc(-c2nnc3c4ccccc4c(N4CCNCC4)nn23)cc1 | 2.73 ± 0.97 | 15.6 ± 12
41 | CCNC(=O)Nc1cc2c(-c3ccnc(C)c3)ccc(CNC(=O)OC)c2cn1 | 4.61 ± 1.9 | 17.2 ± 9.9
42 | Cc1oncc1C(=O)Nc1ccc(C(F)(F)F)cc1 | 3.59 ± 1.6 | 6.66 ± 5
